The values below come from PubChem BioAssay (NCI).

SMILES strings stand for the structures. The panel holds about 83,000 compounds, 20% with a hit somewhere; the sample as a whole holds those more often.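 Cells were grown in 96-well plates and exposed to the test compound at a single concentration for 48 hours; results are reported as percent growth, with values below 10 considered active.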 Unmarked numbers belong to inactive results. Active and inactive are the calls of the source.

One experiment deals with IGROV1 ovarian. In words: NCI-60 one-dose screen, 48 h (100 = growth as untreated, 0 = no growth, -100 = all killed). To be noted: 10 µM unless noted.
For `CC(=S)Nc1ccccc1`, the growth is 89.8%.
In the case of `Nc1ccc(S(=O)(=O)Nc2cc(I)cc(I)c2)cc1`, the growth was 104%.
On to `Cc1cn([C@]2(CF)O[C@H](CO)C2C)c(=O)[nH]c1=O` (stereo partly drawn), for which the growth is -29.1% (active).
Take `COc1cc(NC(C)CCCN2C(=O)c3ccccc3C2=O)c2nccc(C)c2c1OC` (stereo not drawn): the growth was 44.1%.
The same measure, in the same setting: as for `O=C(O)c1ccccc1C(=O)c1ccc(I)cc1`, the figure is 98.4%; as for `CC(C(=O)O)N1C(N)=NNC1c1ccccc1O` (stereo not drawn), 70.9%.
In the case of `COc1ccc(C2=NN(C(=O)COc3ccc(Cl)cc3)C(O)(c3cc(F)c(Cl)cc3Cl)C2)cc1OC` (stereo not drawn), the growth was -50.6% (active).
Same read-out and setting: with `CCCCNC(=O)Oc1ccc(/C(=C(/CC)Cc2ccccc2)c2ccc(OCCCN(C)C)cc2)cc1` the figure was 71.1%.
Same read-out and setting: as for `COc1ccc(C(=O)Cn2cnc3c(Nc4cc(C(=O)Nc5ccc(N6CCN(CCO)CC6)cc5)ccc4C)ncnc32)cc1`, the figure is 110%; as for `COc1cc(NC(=O)c2cc(OC)c3ccn(C)c3c2)cc2c1C[C@]1(C)CC[C@@H](O)C(C)(C)[C@H]1O2`, 68%.

A further experiment concerns OVCAR-3 ovarian. The description is as above. To be noted: 10 µM unless noted.
In the case of `N#CC(C#N)=C(C#N)c1c[nH]c2ccccc12`, the growth is 74.7%.
Same read-out and setting: as for `CNC(=O)NN`, the figure is 91.8%.
With `ClC1c2ccccc2CCc2ccccc21`, the growth is 100%.
`COc1ccc(-c2cc3ccc(N(C)C)cc3nc2N)c(F)c1`: the growth was 34.6%.
On the same count and under the same terms, as for `CCOC(=O)C(C)(CSSCC(C)(NC(=O)c1ccc2ccccc2c1)C(=O)OCC)NC(=O)c1ccc2ccccc2c1` (stereo not drawn), the figure is 110%; as for `COc1ccc(-c2cc(-c3nnc(SC/C(=N\O)c4ccccc4)n3-c3ccccc3)c3ccccc3n2)cc1`, 107%.
Take `CC(=O)Nc1ccc([I+]c2ccc([N+](=O)[O-])cc2)cc1`: the growth is 94.9%.
On the same count and under the same terms, as for `O=[N+]([O-])c1ccc(NS(=O)(=O)c2ccccc2)c2ccccc12`, the figure is 25.5%; as for `COc1ccc(-c2c(C#N)cnc(N)c2-c2nc3cc(C)c(C)cc3[nH]2)cc1`, 55.7%.
In the case of `Cc1ccc2c(c1)Nc1ccc(C)cc1C2(C)C`, the growth is 97.7%.
Still for that read-out and setting: as for `Clc1ccc2c(NCCNc3nc(Cl)nc4ccccc34)ccnc2c1`, the figure is -78% (active); as for `C=C1C(=O)O[C@H]2[C@H]1CC/C(COC(=O)c1ccc(Cl)nc1)=C\CC[C@@]1(C)O[C@@H]21`, -42.1% (active).
As to `COc1ccc(/C=N/C2=NNC(C)(c3ccccc3O)N2C(Cc2c[nH]c3ccccc23)C(=O)O)cc1` (stereo not drawn), the growth was 30%.
Consider `COc1ccc(/C=C/C(=O)/C=C(/C=C/c2ccc(OC)c(OC)c2OC)OB(F)F)c(OC)c1OC`, for which the growth was 5.1% (active).
In the case of `Cc1cc(N2CCOCC2)nc(N(CCNc2ccnc3cc(Cl)ccc23)Cc2ccco2)n1`, the growth was -64.3% (active).
With `NN=C(c1ccc(Cl)cc1)c1ccc(Cl)cc1`, the growth is 107%.
Take `Cc1cc2c(cc1C)N(C(=O)CCl)CCN2C(=O)CCl`: the growth is -95.8% (active).
Still for that read-out and setting: as for `COc1cccc(/C=N/C(=S)NC2(C)C3CCC(C3)C2(C)C)c1O` (stereo not drawn), the figure is 73.2%.
Turning to `CCOC(=O)c1cnc2c(OC)ccc(OC)c2c1Cl`, the growth is 108%.
Consider `CCOc1cccc(Nc2nc(N)nc3[nH]c4ccc(O)cc4c23)c1`, for which the growth was 58.5%.
With `CC(C)CCC[C@@H](C)[C@H]1CC[C@H]2[C@@H]3CC=C4N(c5ccccc5)C(=O)CC[C@]4(C)[C@H]3CC[C@]12C`, the growth was 92.1%.
For `C/C(=N/NC(=O)Cn1c2ccccc2c2ccncc21)c1cccs1`, the growth was 103%.
Take `CC(=S)Nc1ccccc1`: the growth is 101%.
As for `O=C(O)c1ccccc1C(=O)c1ccc(I)cc1`, the growth was 107%.
On the same count and under the same terms, as for `CC(C(=O)O)N1C(N)=NNC1c1ccccc1O` (stereo not drawn), the figure is 83%; as for `CCCCNC(=O)Oc1ccc(/C(=C(/CC)Cc2ccccc2)c2ccc(OCCCN(C)C)cc2)cc1`, 85.2%.
On the same count and under the same terms, with `COc1ccc(C(=O)Cn2cnc3c(Nc4cc(C(=O)Nc5ccc(N6CCN(CCO)CC6)cc5)ccc4C)ncnc32)cc1` the figure was 100%.
Same read-out and setting: as for `COc1cc(NC(=O)c2cc(OC)c3ccn(C)c3c2)cc2c1C[C@]1(C)CC[C@@H](O)C(C)(C)[C@H]1O2`, the figure is 80.7%.

The next experiment concerns HS 578T breast. The description is as above. The conditions noted are these: 10 µM unless noted.
As for `CCC1S/C(=N\N=C(/C)c2cccs2)N(c2ccccc2)C1=O` (stereo not drawn), the growth was 123%.
Same read-out and setting: with `COc1ccc2c(c1)/C(=C/c1c(-c3cc(OC)c(OC)c(OC)c3Br)nc3sccn13)C(=O)N2` the figure was 83.2%; with `N#CC(C#N)=C(C#N)c1c[nH]c2ccccc12`, 87.7%; with `COc1ccc(-c2cc3ccc(N(C)C)cc3nc2N)c(F)c1`, 62.8%.
On the same count and under the same terms, with `CCOC(=O)C(C)(CSSCC(C)(NC(=O)c1ccc2ccccc2c1)C(=O)OCC)NC(=O)c1ccc2ccccc2c1` (stereo not drawn) the figure was 118%; with `COc1ccc(-c2cc(-c3nnc(SC/C(=N\O)c4ccccc4)n3-c3ccccc3)c3ccccc3n2)cc1`, 98.4%.
Still for that read-out and setting: as for `O=[N+]([O-])c1ccc(NS(=O)(=O)c2ccccc2)c2ccccc12`, the figure is 48%.
Take `S=c1n(CNc2ccc(Cl)nn2)nc(-c2cc(Cl)cc(Cl)c2Cl)n1/N=C/c1ccc(Cl)cc1`: the growth was 108%.
Take `Cc1ccc2c(c1)Nc1ccc(C)cc1C2(C)C`: the growth is 113%.
The same measure, in the same setting: as for `Clc1ccc2c(NCCNc3nc(Cl)nc4ccccc34)ccnc2c1`, the figure is -41.9% (active); as for `CN1CCN(Cn2nc(-c3cc(Cl)cc(Cl)c3Cl)n(/N=C/c3ccc(Cl)cc3)c2=S)CC1`, 112%; as for `C=C1C(=O)O[C@H]2[C@H]1CC/C(COC(=O)c1ccc(Cl)nc1)=C\CC[C@@]1(C)O[C@@H]21`, 61.2%.
Same read-out and setting: with `COc1ccc(/C=N/C2=NNC(C)(c3ccccc3O)N2C(Cc2c[nH]c3ccccc23)C(=O)O)cc1` (stereo not drawn) the figure was 51.7%.
`COc1ccc(/C=C/C(=O)/C=C(/C=C/c2ccc(OC)c(OC)c2OC)OB(F)F)c(OC)c1OC`: the growth is 23.6%.
Consider `Cc1cc(N2CCOCC2)nc(N(CCNc2ccnc3cc(Cl)ccc23)Cc2ccco2)n1`, for which the growth is 64%.
With `CC(=O)c1cc2c(N)c(C(=O)Nc3cccc(Cl)c3)sc2nc1C`, the growth was 83.2%.
As to `CCOc1cccc(Nc2nc(N)nc3[nH]c4ccc(O)cc4c23)c1`, the growth is 58.5%.
Consider `CC(C)CCC[C@@H](C)[C@H]1CC[C@H]2[C@@H]3CC=C4N(c5ccccc5)C(=O)CC[C@]4(C)[C@H]3CC[C@]12C`, for which the growth is 109%.
Still for that read-out and setting: with `C=C(C)[C@@H]1C/C=C(\COC(=O)[C@H](OC(C)=O)C(NC(=O)c2ccccc2)c2ccccc2)CC[C@H]2O[C@]2(C)CC/C=C(\C)CC1` (stereo partly drawn) the figure was 79.5% [5 µM].
Regarding `C/C(=N/NC(=O)Cn1c2ccccc2c2ccncc21)c1cccs1`, the growth was 91.1%.
Still for that read-out and setting: with `CC(=S)Nc1ccccc1` the figure was 98.7%.
Still for that read-out and setting: as for `Nc1ccc(S(=O)(=O)Nc2cc(I)cc(I)c2)cc1`, the figure is 117%.
On the same count and under the same terms, as for `Cc1cn([C@]2(CF)O[C@H](CO)C2C)c(=O)[nH]c1=O` (stereo partly drawn), the figure is 110%; as for `COc1cc(NC(C)CCCN2C(=O)c3ccccc3C2=O)c2nccc(C)c2c1OC` (stereo not drawn), 98.7%.
`O=C(O)c1ccccc1C(=O)c1ccc(I)cc1`: the growth was 104%.
Still for that read-out and setting: as for `CC(C(=O)O)N1C(N)=NNC1c1ccccc1O` (stereo not drawn), the figure is 91.1%; as for `COc1ccc(C2=NN(C(=O)COc3ccc(Cl)cc3)C(O)(c3cc(F)c(Cl)cc3Cl)C2)cc1OC` (stereo not drawn), 22%.
Consider `CCCCNC(=O)Oc1ccc(/C(=C(/CC)Cc2ccccc2)c2ccc(OCCCN(C)C)cc2)cc1`, for which the growth was 84.4%.
The same measure, in the same setting: with `COc1ccc(C(=O)Cn2cnc3c(Nc4cc(C(=O)Nc5ccc(N6CCN(CCO)CC6)cc5)ccc4C)ncnc32)cc1` the figure was 97.7%; with `COc1cc(NC(=O)c2cc(OC)c3ccn(C)c3c2)cc2c1C[C@]1(C)CC[C@@H](O)C(C)(C)[C@H]1O2`, 10.2%.
